# Out of some 360,000 compounds screened, about 2,600 (0.72%) were called active.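 The calls were made as follows: active = inhibition of the luminescence signal of 40% or more relative to plate controls, in a single-dose primary screen at 18.75 µM; inactive = the rest.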 Shown is part of a subset that was picked to be rich in actives.
# Experiment: HIF-2a reporter inhibitors, primary screen, luminescence, 786-0 RCC cells (AID 624352)
# Settings: 786-0 RCC cells HIF-2a reporter, luciferase luminescence, overnight; at 18.8 µM; stronger effect = higher value
row,SMILES,inhibition
1,C=CCOc1ccccc1CNn1c(C)n[nH]c1=S,21.3% (inactive)
2,Cc1ccc(S(=O)(=O)N(CC(=O)Nc2cccc([N+](=O)[O-])c2)Cc2ccc(Cl)cc2)cc1,8.15% (inactive)
3,COc1ccc(C2/C=C\CN(CC(C)C)CC(=O)N2Cc2ccc(F)cc2)cc1 (centres undefined),4.31% (inactive)
4,Cn1c(=O)cc(SCC(=O)N2CCN(C(=O)c3ccco3)CC2)c2ccccc21,-11.7% (inactive)
5,c1ccc(-c2cnc(CN3CCN(c4ccccc4)CC3)o2)cc1,-16.5% (inactive)
6,CCN1CCN(C(=O)C2CCN(S(=O)(=O)c3cc(Cl)ccc3Cl)CC2)CC1,6.56% (inactive)
7,O=C(O)CCn1c(O)c(C=C2N=c3ccccc3=N2)sc1=S,48.3% (active)
8,OCCNCCCCOc1ccccc1F,-0.6% (inactive)
9,COc1ccc(-c2cnc3c(c2)C(=O)N([C@H](C)CO)C[C@@H](C)[C@H](CN(C)Cc2ccccc2)O3)cc1,-3.08% (inactive)
10,COc1cc2c(cc1OC)CC1(CCCCC1)N=C2,10.1% (inactive)
11,CCN(C(=O)CSc1nnnn1-c1ccccc1OC)C1CCS(=O)(=O)C1 (centres undefined),-1.01% (inactive)
12,CC(C)[C@H](NC(=O)c1ccccc1F)C(=O)Nc1cccc(S(=O)(=O)N2CCOCC2)c1,6.68% (inactive)
13,CC(C)C[C@@H](N)c1nnc(SCC(=O)c2ccc(Cl)cc2)o1,56.9% (active)
14,O=C(CCCN1C(=O)/C(=C/c2ccco2)SC1=S)Nc1ccccc1,45.3% (active)
15,COCCN(C(=O)CCC(=O)Nc1nccs1)C(C(=O)NC(C)(C)C)c1ccc(Cl)cc1 (centres undefined),5.58% (inactive)
16,CCOc1ccc(OCC(=O)Nc2c3c(nn2C(C)(C)C)CS(=O)(=O)C3)cc1,-1.94% (inactive)
17,CCN1CCC(O)(/C=C/c2ccc(C)cc2)C(C(=O)/C=C/c2ccc(C)cc2)C1 (centres undefined),66.8% (active)
18,Cc1ccc(C)c(NC(=O)CN(C)C(=O)c2ccc3ncsc3c2)c1,5.94% (inactive)
19,CC(=O)Nc1c2c(nn1-c1ccc(C)cc1C)CS(=O)C2 (centres undefined),4.45% (inactive)
20,C[C@@H]1CN([C@H](C)CO)C(=O)CCCn2nncc2CO[C@@H]1CN(C)S(=O)(=O)c1cccc(C#N)c1,13.2% (inactive)
21,Cc1ccc(NC(=O)CCN2C(=O)c3ccccc3C2=O)cc1C,-6.43% (inactive)
22,COC(=O)[C@H](CC(C)C)NC(=O)N1CCCCC1C (some centres undefined),10.8% (inactive)
23,O=C(CNCc1ccc(Cl)cc1)Nc1cccc(C(=O)O)c1,2.72% (inactive)
24,Cc1ccc(-c2noc(CNC(=O)c3ccoc3C)n2)cc1,89% (active)

row,SMILES,inhibition
1,Cc1ccc(-c2nc3ccc(Br)cn3c2Cc2ccccc2C(F)(F)F)cc1,-290% (inactive)
2,O=C(CCCN1C(=O)/C(=C\c2ccco2)SC1=S)Nc1cccc2ccccc12,56.3% (active)
3,CCC(C)Cn1c(O)cc2nn(-c3nc4ccccc4s3)c(=O)c-2c1C (centres undefined),80.9% (active)
4,O=C(CN1C(=O)NC2(CCOc3ccccc32)C1=O)NCc1ccc(F)cc1 (centres undefined),7.05% (inactive)
5,O=C(Nc1ccc2c(c1)OCO2)C1CC(c2c(F)cccc2Cl)=NO1 (centres undefined),-228% (inactive)
6,N#Cc1cccc(NC(=O)COC(=O)c2ccccc2C(=O)c2ccc(Cl)c([N+](=O)[O-])c2)c1,94.8% (active)
7,C=C(C)C(=O)O[C@H]1C/C(C)=C\C(=O)/C=C(\C)[C@H](O)[C@@H]2OC(=O)C(=C)[C@@H]21,92.8% (active)
8,Cc1ccc(SCCC(=O)NC(C(C)C)C(C)C)cc1,23.2% (inactive)
9,Cc1n[nH]c(C)c1S(=O)(=O)N1CCCC(C(=O)Nc2ccc(Br)cc2)C1 (centres undefined),10.9% (inactive)
10,O=c1onc(-c2c(F)cccc2F)n1-c1ccccc1Cl,11.8% (inactive)
11,COc1ccccc1C(=O)Nc1nc2nc(-c3ccccc3)cc(=O)n2[nH]1,4.83% (inactive)
12,CCOc1cc(C(=O)O)ccc1OCCOc1ccccc1,15.8% (inactive)
13,CNC(=O)NC(=O)C(C)N1CCN(C/C=C/c2ccccc2)CC1 (centres undefined),16.3% (inactive)
14,O=C(NCCc1c[nH]c2ccc(Cl)cc12)c1ccc([N+](=O)[O-])cc1,-9.18% (inactive)
15,CCn1c(/C=C/c2ccc([N+](=O)[O-])o2)nc2ccccc2c1=O,56.6% (active)
16,O=C(COC(=O)Cc1ccccc1F)NCCc1ccccc1,-1.26% (inactive)
17,O=C(CCCn1c(=O)oc2ccccc21)Nc1cccnc1,2.59% (inactive)
18,O=C(CC12CC3CC(CC(C3)C1)C2)Nc1ccc2c(c1)COC2=O,-0.0166% (inactive)
19,CC1=CC(C)(C)Nc2ccc(OC(=O)CN3C(=O)C4CCCCC4C3=O)cc21 (centres undefined),85.2% (active)
20,COCCCNC(=O)CNC(=O)c1nn(-c2ccc(OC)cc2)c(=O)c2ccccc12,4.73% (inactive)
21,OCCCNc1nccc(-c2cc(Nc3cccc(Cl)c3)ncn2)n1,-18.5% (inactive)
22,O=C(Nc1ccc(OCC(=O)N2CCOCC2)cc1)c1cc(F)c(F)cc1Cl,-39.3% (inactive)
23,Cc1nn(-c2ccccc2)c(=O)c2noc(C)c12,3.29% (inactive)
24,O=c1cc(C(F)(F)F)[nH]c(=O)n1C1CCCCC1,3.85% (inactive)

row,SMILES,inhibition
1,COc1ccc2c(C)c(CCC(=O)NC3CC3)c(=O)oc2c1C,-156% (inactive)
2,O=C(c1ccc2ccccc2n1)N1CCN(c2ccccc2Cl)CC1,-107% (inactive)
3,NS(=O)(=O)c1cccc(NC(=O)COC(=O)c2cc([N+](=O)[O-])ccc2N2CCCC2)c1,25.4% (inactive)
4,COc1ccc(CN2CCNC(=O)C2CC(=O)N(C)Cc2ccccn2)cc1OC (centres undefined),9.28% (inactive)
5,CN(C(=O)Nc1ccc(Cl)cc1)n1cnc2ccccc2c1=O,-36.5% (inactive)
6,Cc1ccc(-c2cn3cc(C)ccc3n2)cc1,71.3% (active)
7,O=C(CCl)Nc1ccc(Sc2ccc(NC(=O)CCl)cc2)cc1,58.1% (active)
8,CCc1cc(=O)oc2c(C)c(OCC(=O)N3CC[C@@]4(O)CCCC[C@H]4C3)ccc12,-4.19% (inactive)
9,COc1ccccc1/C=C/C(=O)NC1CC2CCC1C2 (centres undefined),-129% (inactive)
10,c1c2c(cc3sc(N4CCCCC4)nc13)OCCO2,70.3% (active)
11,CC(C)(C)OC(=O)N/N=C/c1ccc(C(=O)O)cc1,4.48% (inactive)
12,CN(c1ccc2nc3ccccc3c(=O)n2n1)C1CCCCC1,78.2% (active)
13,Cc1ccccc1C(=O)N1CCC(C(=O)Nc2ccc(S(=O)(=O)N(C)C(C)C)cc2)CC1,16.4% (inactive)
14,CCC(C)(C)c1ccc(Oc2ccc(NC(=O)COC(=O)C3=COCCO3)cc2)cc1,82.3% (active)
15,Cc1cc(Br)cn2c(Cc3ccccc3C(F)(F)F)c(C3CCCCC3)nc12,7.15% (inactive)
16,COc1cc2c(cc1OC)C(Nc1ccc(S(N)(=O)=O)cc1)=NC(C)(C)C2,8.2% (inactive)
17,O=C1CCC(=O)N(c2ccccc2)N1,9.24% (inactive)
18,CCC1Oc2ccccc2N(CC(=O)NCCCN2CCN(CC)CC2)C1=O (centres undefined),4.83% (inactive)
19,Cc1cc(C)c(NC(=O)c2oc3ccccc3c2COc2ccccc2)c(C)c1,1.23% (inactive)
20,Cc1c(C)c2cc3c4c(oc3c(C)c2oc1=O)CCCC4,-31.5% (inactive)
21,CO/N=C/CC(=O)c1ccc(OC)cc1,-11.6% (inactive)
22,N#C/C(=C/c1cccc([N+](=O)[O-])c1)c1nnc2n1CCCCC2,40.7% (active)
23,CCc1ccc(CNC(=O)C2CCCN(c3nc4ccccc4o3)C2)cc1 (centres undefined),12.9% (inactive)
24,CN(C)c1nc2n(c(=O)n1)CCO2,6.35% (inactive)

row,SMILES,inhibition
1,OCCCNC(c1ccccc1)c1ccc(O)cc1 (centres undefined),1.29% (inactive)
2,COC(=O)c1c(NC(=O)CCCC(=O)O)sc2c1CCCCC2,50.8% (active)
3,COc1cc(OC)c(C2=NOC(C(=O)Nc3c(C)n(C)n(-c4ccccc4)c3=O)C2)cc1Cl (centres undefined),11.3% (inactive)
4,Cc1ccc2nc(-c3ccc(Br)cc3)cn2c1,40.6% (active)
5,NS(=O)(=O)c1ccc(CNC(=O)c2ccc(Cl)cc2[N+](=O)[O-])cc1,2.46% (inactive)
6,CCOC(=O)c1c(C)nn(-c2ncccc2NC(=O)CCC(=O)O)c1C,11.8% (inactive)
7,CN(C)CCn1c2c(c(SCC(=O)NCc3ccccc3)nc1=O)CCC2,11.3% (inactive)
8,Cc1cccc(C)c1NC(=O)CNC(=O)c1c(C)nn(-c2ccccc2)c1C,0.612% (inactive)
9,O=C(CC1SC(=Nc2ccccc2)N(Cc2ccccn2)C1=O)Nc1cccc(Cl)c1 (centres undefined),-84.7% (inactive)
10,CCn1cc(CNC(=O)c2cc([N+](=O)[O-])c(C)c([N+](=O)[O-])c2)cn1,8.39% (inactive)
11,CCOc1ccc(CN2CCN(Cc3ccc4cc(F)ccc4n3)CC2CCO)cc1 (centres undefined),12.7% (inactive)
12,COc1cccc(-c2coc3cc4oc(=O)c(CC(=O)O)c(C)c4cc23)c1,-58% (inactive)
13,NC[C@H](Cc1ccccc1)NCCc1cc(C(F)(F)F)cc(C(F)(F)F)c1,8.13% (inactive)
14,O=C(CN1CCN(c2ccccn2)CC1)NCc1cccs1,4.32% (inactive)
15,Cc1ccc(-c2noc(-c3ccccc3C(=O)NCC3CCCO3)n2)cc1 (centres undefined),-126% (inactive)
16,Cc1cccc(C(=O)Nc2ccc(C(=O)/C=C/c3cccs3)cc2)c1,-134% (inactive)
17,O=C(COC(=O)CN1C(=O)C2CCCCC2C1=O)Nc1ccc(F)c(F)c1F (centres undefined),15.9% (inactive)
18,CC1CCc2sc3nc(N4CCN(CCO)CC4)n4ncnc4c3c2C1 (centres undefined),-149% (inactive)
19,Cc1ccc(C2=NN(C(=O)COc3ncnc4ccccc34)C(c3ccco3)C2)cc1 (centres undefined),6.33% (inactive)
20,C=CCSc1nnc(N2C(=O)C(O)=C(C(=O)c3ccco3)C2c2ccc(F)cc2)s1 (centres undefined),-55.2% (inactive)
21,CC1(C)CC2CC(C)(CN2c2ncnc3ccc(Br)cc23)C1 (centres undefined),31.5% (inactive)
22,COc1ccc(C2C(C#N)=C(N)Oc3n[nH]c(C)c32)cc1CN1CCN(c2ccc(F)cc2)CC1 (centres undefined),16.6% (inactive)

# Reference: PubChem BioAssay AID624352 (Sanford-Burnham Center for Chemical Genomics, 2012)
